ChEMBL document CHEMBL1157539, “Thousands of chemical starting points for antimalarial lead identification” (Nature, 2010)

Key:
Format in all cases: functional
[1] = test system: Plasmodium falciparum; test: GSK_TCMDC: Inhibition of Plasmodium falciparum 3D7 in whole red blood cells, using parasite LDH activity as an index of growth. Test compounds present at 2uM
[2] = test system: Plasmodium falciparum; test: GSK_TCMDC: Inhibition of Plasmodium falciparum Dd2 in whole red blood cells, using parasite LDH activity as an index of growth. Test compounds present at 2uM
[3] = test system: HepG2; test: GSK_TCMDC: Percent inhibition of human HepG2 cell line. Test compounds present at 10uM.

SMILES | Inhibition [1] [%] | Inhibition [2] [%] | Inhibition [3] [%]
CC1CN(Cc2cccc(F)c2)CCN1c1ccc(NC(=O)c2cccs2)cc1.O=C(O)C(F)(F)F (stereo not given) | 96 | 96 | 0
C=CCOC(=O)N1CCC(CNCc2cccc(-c3cccc(-c4nc5ccccc5[nH]4)c3)c2)C1.O=C(O)C(F)(F)F (stereo not given) | 100 | 46 | 16
CCN(CC)CCOc1ccc(NC(=O)c2oc3ccccc3c2C=Cc2ccccc2)cc1.O=C(O)/C=C/C(=O)O | 98 | 54 | 51
COc1ccc2nccc([C@@H](O)CN3CCC(NCCOc4ccccc4C(F)(F)F)CC3)c2c1.O=C(O)C(=O)O | 98 | 95 | 2
O=C(Nc1ccc(-c2ccccc2)cc1)Nc1cccc(Cn2ncc(N3CCCNCC3)c(Cl)c2=O)c1 | 100 | 52 | 14
Cl.NOCCCCOc1cc(Cl)c(Cl)cc1Cl | 92 | 5 | 6
COc1ccc2nc(C)cc(N/N=C/c3ccc([N+](=O)[O-])cc3)c2c1 | 100 | 70 | 0
CC(C)(C)c1ccc(S(=O)(=O)Nc2ccccc2N2CCOCC2)cc1 | 90 | 60 | 11
Cc1cccc2nc(-c3cccc(-c4cccc(NC(=O)CNC(=O)c5ccc(O)cc5)c4)c3)[nH]c12 | 94 | 49 | 9
C#CCOc1ccc(N2C(N)=NC(N)=NC2(C)C)cc1.Cl | 94 | 0 | 43
COc1cc(NC(=O)/C=C/c2cc(F)cc(F)c2F)cc(OCCN2CCC(O)(c3ccccc3)CC2)c1.O=C(O)C(=O)O | 100 | 82 | 54
Br.Cc1cc(Br)c(OCCCON2C(=N)N=C(N)NC2(C)C)c(Br)c1 | 95 | 97 | 62
CCn1ccc2c3c(N)nc(N)nc3ccc21 | 99 | 2 | 61
Cc1cccc(-c2ccc(CNC3CCN(CC4Cn5c(=O)ccc6ccc(F)c4c65)CC3)cn2)c1.O=C(O)C(F)(F)F (stereo not given) | 90 | 2 | 0
FC(F)(F)c1ccc2[nH]c(-c3cccc(-c4cccc(CNCC5CCCO5)c4)c3)nc2c1.O=C(O)C(F)(F)F (stereo not given) | 100 | 96 | 23
COc1ccc2nccc([C@@H](O)CN3CCC(NC(=O)Cc4cccc5c(Br)cccc45)CC3)c2c1 | 99 | 34 | 15
O=C(/C=C/c1ccc(Cl)c(Cl)c1)N1CCC(NCc2c[nH]c3ccccc23)CC1 | 94 | 4 | 36
O=C(Nc1cc(F)cc(F)c1)N[C@H]1CCN(CCCCCNC(=O)C2CC2c2ccc(Cl)c(Cl)c2)C1 (stereo not given in full) | 88 | 0 | 24
FC(F)(F)c1ccc2[nH]c(-c3cccc(-c4ccc(CNCCN5CCNCC5)cc4)c3)nc2c1.O=C(O)C(F)(F)F | 96 | 0 | 17
C=C(C)Cn1cc(C2CCN(CCCCNC(=O)c3sc(-c4ccc(Cl)cc4Cl)nc3CO)CC2)c2ccccc21 | 82 | 19 | 22

SMILES | Inhibition [1] [%] | Inhibition [2] [%] | Inhibition [3] [%]
Cc1ccccc1C1CCN(C2CCC(NC(=O)c3cc(-c4ccc(Cl)cc4)cs3)CC2)CC1 (stereo not given) | 100 | 100 | 99
COc1ccc2nccc([C@@H](O)CN3CCC(NCc4cc5c(F)ccc(F)c5[nH]4)CC3)c2c1.O=C(O)C(=O)O | 100 | 67 | 29
COc1cc(Cc2cnc(N)nc2N)cc(OC)c1OCCCCC(=O)O.Cl | 88 | 0 | 0
CC(C)C1=C[C@H]2C[C@]3(C4OCCO4)[C@@H]4CC[C@@H](C)[C@H]4C[C@@]2(COCc2cccc(C#N)c2)[C@]13C(=O)OC(c1ccccc1)c1ccccc1 | 88 | 92 | 0
CC(C)Cn1cc(C2CCN(CCN3CCC(CNC(=O)c4ccc(-c5ccc(C(F)(F)F)cc5)cc4)CC3)CC2)c2ccccc21 | 100 | 87 | 100
COc1ccc(CNC2CCN(C)CC2)cc1-c1ccc(S(=O)(=O)NCc2ccccc2)cc1.O=C(O)C(F)(F)F | 100 | 99 | 56
Cl.O=C(Nc1cccc2ccccc12)N1CCc2cc3nccc(N4CCN5CCC[C@H]5C4)c3cc21 | 99 | 86 | 11
CN(/N=C/c1ccc(Cl)cc1)c1nc(NCCc2ccc(O)cc2)nc(N2CCNCC2)n1 | 100 | 97 | 10
COc1ccc(-c2cccc(CNCc3ccc(F)cc3)c2)cc1S(=O)(=O)NCCN1CCCC1.O=C(O)C(F)(F)F | 100 | 16 | 20
CCc1ccc(C2CCN(CCCCNC(=O)c3ccc(NC(=O)c4ccc(Cl)cc4)cc3)CC2)c(OC(C)=O)c1 | 91 | 100 | 48
O=C(NC1CCN(CC2(c3ccccc3)CCCC2)CC1)c1n[nH]cc1Cl | 83 | 87 | 0
N#Cc1ccc(N(CCOc2ccc(Cl)c(F)c2)Cc2ccccc2C(F)(F)F)cc1C(F)(F)F | 100 | 43 | 17
CCCCCC(C)(C)NC[C@@H](O)[C@H](Cc1ccccc1)NC(=O)c1cc(NCC)cc(N2CCCC2=O)c1.O=CO | 99 | 97 | 9
COc1cc2nc(Nc3ccc(C)cc3)nc(Nc3ccc(C)cc3)c2cc1OC.Cl | 100 | 100 | 99
CCNc1cc(C(=O)N[C@@H](Cc2ccco2)[C@H](O)CNC2CCCCC2)cc(N2CCCCS2(=O)=O)c1.Cl | 91 | 57 | 14
Nc1cccc(CNCc2cccc(-c3cccc(-c4nc5ccccc5[nH]4)c3)c2)c1.O=C(O)C(F)(F)F | 100 | 84 | 1
CN(C)CCCOC(=O)c1cc2cc(-c3ccccc3)ccc2n1S(=O)(=O)Cc1ccccc1.Cl | 100 | 70 | 13
O=C(Nc1ccc(OC(F)(F)F)cc1)NC1CCN(c2ccnc3ccccc23)C1.O=C(O)C(F)(F)F (stereo not given) | 100 | 89 | 25
CS(=O)(=O)Nc1ccc(OCCCCCCOc2ccc(NS(C)(=O)=O)cc2)cc1 | 93 | 82 | 3
CCC(=O)N(c1ccccc1)C1CCN(CCCC(NC(=O)c2cc(C(F)(F)F)cc(C(F)(F)F)c2)c2ccc(Cl)c(Cl)c2)CC1 (stereo not given) | 96 | 57 | 24

SMILES | Inhibition [1] [%] | Inhibition [2] [%] | Inhibition [3] [%]
O=C(NCCCCN1CCN(c2cccc3c2CCCC3)CC1)c1ccc(NC(=O)c2ccc(Cl)cc2)cc1 | 100 | 85 | 35
Nc1nc(N)c2c(Cc3ccccc3)cccc2n1 | 94 | 3 | 68
Cc1ccc(N2C(N)=NC(N)=NC2(C)C)cc1Cl.Cl | 90 | 77 | 66
COc1cccc(NC(=O)NC2CCN(CCCCCNC(=O)/C=C/c3ccc(Cl)c(Cl)c3)CC2)c1 | 100 | 8 | 14
COc1cccc(-c2nn(C)c3sc(C(=O)NCCN4CCN(c5ccccc5F)CC4)cc23)c1 | 85 | 40 | 9
O=C(/C=C/c1ccc(Cl)c(Cl)c1)NCCCCCCN1CCN(C(=O)Nc2cc(Cl)nc(Cl)c2)CC1 | 100 | 0 | 15
O=[N+]([O-])c1ccccc1/C=N/Nc1ccnc2ccc(C(F)(F)F)cc12 | 100 | 36 | 6
COc1c(I)cc(Cc2cnc(N)nc2N)cc1I | 91 | 0 | 5
COc1ccc(Cl)cc1NC(=O)C(C)Nc1ccc(-c2ccccc2)cc1 (stereo not given) | 91 | 89 | 0
COc1ccc2nccc([C@@H](O)CN3CCC(NC(=O)[C@@H]4Cc5ccccc5CN4C(=O)OC(C)(C)C)CC3)c2c1 | 92 | 61 | 15
CN1CCN(c2ccc(Nc3c4ccccc4nc4ccccc34)cc2)CC1 | 100 | 94 | 0
CCCCCCCc1c(C)nc2cccc(OC)c2c1O | 95 | 47 | 43
CCNc1cc(C)nc(Nc2ccc(NS(=O)(=O)c3ccccc3)cc2)n1 | 100 | 54 | 41
Cc1c[nH]c(-c2cccc(C(=O)NC3CCC(CCN4CCc5ccc(C#N)cc5CC4)CC3)c2)n1.Cl (stereo not given) | 100 | 69 | 23
CCOc1cc(Cc2cnc(N)nc2N)cc(OCC)c1OCCCCC(=O)OC | 95 | 0 | 0
CNC(=O)c1ccccc1Nc1nc(Nc2cccnc2)ncc1C.Cl | 93 | 90 | 17
O=C(NCCN1CCCCC1)c1cccc(Nc2nccc(Nc3ccc(Oc4ccccc4)cc3)n2)c1 | 99 | 86 | 50
COc1cc2nc(N3CCC(CNC(=O)c4cc(Br)c(Br)s4)CC3)nc(N)c2cc1OC.O=C(O)C(F)(F)F | 100 | 97 | 22
CCN1C(=O)N(CCC(C)C)C2(CCN(Cc3ccc(OC)cc3O)CC2)C1=O | 89 | 77 | 13
Clc1ccc(-c2nc3cc(-c4ccc5nc(-c6ccc(Cl)cc6)[nH]c5c4)ccc3[nH]2)cc1 | 100 | 99 | 59
